LDHA inh: inhibitors of human lactate dehydrogenase A; purified LDHA, NADH/diaphorase-resazurin fluorescence; active compounds read low; P00338; 480,000 tested, 0.15% active; activity change, % (values are at about 110 or 230 µM); in the data active = activity change below about -30%; inconclusive = mostly about -25% to -30%;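 also: plate controls were DMSO wells for no effect and wells without enzyme for full effect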
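Human LDH5 at 2 nM final in Tris HCl pH 7.4 with 0.06 mM NADH and 0.2 mM pyruvate, reacted 5 minutes at room temperature. Remaining NADH coupled via diaphorase/resazurin; resorufin fluorescence read at 0 and 20 minutes, normalized to enzyme-free and DMSO wells.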
HEK293 tox: cytotoxicity in counter-screen for GLP-1R inverse agonists. 410,000 tested, 0.13% active. HEK293 cAMP-luciferase reporter cells, luminescence, 24 h. Potency, µM (titrated, usually from 38.3 µM), without a hit: top-dose activity change, negative = inhibition, most hits filed as inhibitors;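 also: loss of luciferase light is scored as toxicity; potency is read from the fitted curve at half-maximal effect; % is scaled to controls: 0 for no effect and ±100 for the full control effect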
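Compound-treated cells are incubated 24 hr at 37 deg C under 5% CO2 after a 12 hour attachment period, then luciferase detection reagent is added and luminescence is measured following 12 min at room temperature; lowered signal indicates toxicity.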
ClpP mod: qHTS Assay for Activators of ClpP; purified B. subtilis ClpP, FRET peptide cleavage, 20 min; Potency, µM (highest dose often 57.5 µM), for the others: at the highest dose activity change, negative = active; 340,000 tested, 1.9% active; AID 651965, 2013; active = well fitted falling curve with a large enough effect; inconclusive = small, poorly fitted or top-dose-only effect; inactive = no such curve, though single readings can be large or run the other way; also: potency is read from the fitted curve at half-maximal effect; the source files actives as falling curves though it sought activators and does not explain the sign; nearly all actives have a fitted effect of over 65% in size
Target sequence (P80244 whole entry, looked up): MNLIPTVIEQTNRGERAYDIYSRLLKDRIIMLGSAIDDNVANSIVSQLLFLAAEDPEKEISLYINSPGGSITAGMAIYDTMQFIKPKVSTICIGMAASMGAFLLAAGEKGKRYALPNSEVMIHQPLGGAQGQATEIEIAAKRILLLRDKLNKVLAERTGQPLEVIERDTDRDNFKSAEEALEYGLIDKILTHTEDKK
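ClpP 10 microg/mL final, pH 8 Tris/KCl buffer with BSA, glycerol, Tween-20; compound pinned in; FRET-FV substrate; RT 20 min; Ex320/Em430; ΔFRET vs ADEP 5.8 microM, DMSO, no enzyme.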
p53 reactivation: mutant p53 re-activation in reporter cells | H1299 p53-A138V BP100-luciferase reporter, luminescence, 24 h | AID 504706 | Potency, µM (highest dose often 92.2 µM), without a hit: at the highest dose activity change, positive = activation, most hits filed as activators | 320,000 tested, 0.063% active; also: potency is read from the fitted curve at half-maximal effect; % of control where 0% means no effect; nearly all actives have a fitted effect of over 45% in size
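H1299 (p53-null), stable ts p53-A138V + BP100-Luc; 1000 cells/well, Opti-MEM/10% FBS; cpd 4 pt, 1:5; 24 h, 37 deg C, 5% CO2; detection reagent 10 min RT; luminescence.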
GLP1R ag: agonists of human GLP-1 receptor; Potency, µM (doses to about 45.6 µM), without a hit: at the highest dose activation, actives largely listed as activators; HEK293 GLP-1R CRE-luciferase, luminescence, 4-6 h; cells express a hypersensitive GLP-1R form; P43220; 380,000 tested, 0.007% active; also: potency is read from the fitted curve at half-maximal effect; % of control where 0% means no effect
Target sequence (P43220 whole entry, looked up): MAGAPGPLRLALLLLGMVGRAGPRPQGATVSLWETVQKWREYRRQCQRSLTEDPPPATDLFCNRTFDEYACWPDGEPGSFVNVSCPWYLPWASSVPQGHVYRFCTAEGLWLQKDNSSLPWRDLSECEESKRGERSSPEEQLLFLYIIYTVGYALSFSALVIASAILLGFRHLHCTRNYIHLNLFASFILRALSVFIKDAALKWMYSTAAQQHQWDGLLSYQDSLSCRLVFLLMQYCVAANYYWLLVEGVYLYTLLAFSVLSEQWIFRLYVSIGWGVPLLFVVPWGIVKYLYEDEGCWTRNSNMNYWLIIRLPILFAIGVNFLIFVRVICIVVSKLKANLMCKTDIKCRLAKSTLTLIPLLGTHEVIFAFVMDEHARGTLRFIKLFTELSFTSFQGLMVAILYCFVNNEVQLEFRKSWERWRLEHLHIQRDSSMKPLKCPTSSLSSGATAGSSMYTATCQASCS
GLP-1R inv ag: acts as inverse agonist at human GLP-1 receptor; HEK293 GLP-1R CRE-luciferase, luminescence, 24 h; GLP-1R form is constitutively active; Potency, µM (series often up to 38.3 µM), inactives show top-dose activity change, negative = inhibition, hits mostly inhibitors; 410,000 tested, 1.6% active; AID 624417; also: potency is read from the fitted curve at half-maximal effect; % is scaled to controls: 0 for no effect and ±100 for the full control effect; nearly all actives have a fitted effect of over 55% in size
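GLP-1R inverse agonism mode: basal reporter luminescence in engineered HEK293 cells measured after one day of compound exposure at 37 deg C, with a 12 min room-temperature detection step.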
* marks the source's active call; other numbers are inactive results; ? = inconclusive; / = no result shown; ! = not confirmed by another sample. Hits are enriched below; roughly 2.9% of the tested compounds scored in any of these assays. Unless noted, calls follow the shape of the dose curve; as a rule, active = well fitted curve in the direction sought with a large enough effect; inconclusive = small, poorly fitted or top-dose-only effect, or another doubt; inactive = no such curve, though single readings can be large; an effect the other way counts as inactive or inconclusive.

SMILES	LDHA inh	HEK293 tox	ClpP mod	p53 reactivation	GLP1R ag	GLP-1R inv ag
COC(=O)c1c(C)cccc1NCC(=O)NC(=O)NC(C)(C)C	0	/	/	/	/	/
O=C(Cc1ccccc1)Nc1cccc(NC(=O)c2cccs2)c1	-5	15%	-1%	-4%	12%	13µM*
CC1N=C2c3ccccc3N=C(SCc3cc(=O)n4cc(Cl)ccc4n3)N2C1=O (centres undefined)	0	-8%	-22%	-9%	?	23%
CCCC(=O)Nc1ccc2c(c1)C(=O)N(CCC(=O)O)C2=O	-5	-2%	28µM*	-2%	-11%	10%
Cc1ccccc1-c1nnc(SCC(=O)Nc2c(C)n(C)n(-c3ccccc3)c2=O)o1	-2	5%	-1%	/	-12%	0%
COc1cccc(-c2ocnc2C(=O)Nc2ccc3c(c2)CCC3)c1	-8	-7%	/	6%	12%	-24%
COc1cccc(-c2nn(-c3ccc(C)cc3)cc2C(=O)N2CCc3cc(OC)c(OC)cc3C2)c1	-1	?	-20%	5%	-1%	?
COc1cccc(-c2nc(SCC(=O)NC3CCCC3)c(-c3ccc(F)cc3)[nH]2)c1	-4	-4%	35µM*	/	/	?
CCN1CCN(CCOCCOc2ccccc2)CC1	-30*	1%	-1%	-8%	-2%	-9%
COc1ccc(OC)c(C(=O)CSc2nc3ncccc3[nH]2)c1	4	5%	32µM*	-3%	6%	39%
CC1=C(C(=O)Nc2cccc(F)c2)C(c2ccsc2)C2=C(CC(C)(C)CC2=O)N1 (centres undefined)	-7	-22%	-29%	3%	14%	4µM*
CCOC(=O)Cc1c(C)nc2cc(-c3ccc(C)cc3)[nH]n2c1=O	-1	-17%	16µM*	?	-7%	-12%
CCOC(=O)c1nn(-c2ccc(F)cc2)cc1O	-5	-3%	/	?	9%	39%
CC(=O)Nc1ccc(S(=O)(=O)NCCC(=O)N2CCC(Cc3ccccc3)CC2)cc1	-1	0%	11µM*	-2%	6%	?
O=S1(=O)Nc2c(ccc3cccnc23)-c2ccccc21	21	6%	1%	-70%	10%	?
COc1cccc(Nc2cc(N3CCOCC3)c3nonc3c2[N+](=O)[O-])c1	4	-6%	-1%	-24%	-3%	24%
CSc1cccc(NC(=O)c2ccccc2C(F)(F)F)c1	8	/	/	/	/	/
Cc1ccc(Cn2ncc3c(N4CCOCC4)ncnc32)cc1	0	-8%	1%	2%	7%	106%
CC1(C)Cc2c(cnn2-c2ccccc2)-c2c1c1ccccc1n2CC(O)CBr (centres undefined)	-1	-28%	14µM*	-25%	-8%	7.1µM*
COc1cccc(CN2CCC2(C)C(=O)Nc2cccc(Oc3ccccc3)c2)c1F (centres undefined)	-7	?	-6%	/	20%	3.2µM*
COc1ccc(OCCNC(=O)c2cccc(Oc3ccc(C(F)(F)F)cc3[N+](=O)[O-])c2)cc1	-4	?	-7%	10%	11%	4.5µM*
CCOC(=O)C1(CC2CCCCO2)CCN(Cc2nccn2-c2ccc(OC)cc2)CC1 (centres undefined)	-4	?	/	-2%	23%	-22%
NC(=O)c1ccccc1NC(=O)N1CCOCC1	-1	-2%	-1%	/	2%	-6%
Cc1nc(N2CCN(Cc3ccc4c(c3)OCO4)CC2)c2cc(-c3ccccc3)sc2n1	2	12%	/	7%	6%	?
Cc1ccc(C(=O)CC(Nc2ccc(F)cc2)c2ccccc2)cc1 (centres undefined)	-1	3%	3%	18µM*	9%	-2%
SMILES	LDHA inh	HEK293 tox	ClpP mod	p53 reactivation	GLP1R ag	GLP-1R inv ag
CCN(CC)CCNCC(O)(c1ccc(Cl)cc1)c1ccc(Cl)cc1	-4	2%	/	6%	1%	8.9µM*
CC(C)c1ccc(NC(=O)C(c2ccc3c(c2)OCO3)N2CCC3(CC2)OCCO3)cc1 (centres undefined)	0	-6%	-3%	4%	0%	?
Cc1ccc(OCC(=O)N(Cc2ccccc2)C2CCS(=O)(=O)C2)c([N+](=O)[O-])n1 (centres undefined)	-6	-3%	-2%	-8%	-4%	18%
CC(CN1CCOCC1)OC(=O)c1ccccc1 (centres undefined)	-5	-1%	-7%	-2%	0%	-24%
COc1ccc(S(=O)(=O)N2CCCC2)cc1NC(=O)c1ccccc1F	-7	13%	-1%	-1%	4%	6%
CCCCCCCOc1ccc(C(C)=O)cc1	1	/	/	/	/	/
COC(=O)[C@]1(Cc2ccccc2)N[C@H](c2ccc(-c3cc(C(C)=O)cs3)cc2)[C@@H]2C(=O)N(C)C(=O)[C@@H]21	1	11%	18µM*	-4%	2%	6%
O=C(Nc1ccccn1)c1cnc2ccccc2n1	2	/	/	/	/	/
Cc1cccnc1CN1CCN(Cc2nc(C(c3ccccc3)c3ccccc3)no2)CC1	-1	10%	-3%	-2%	1%	5µM*
COc1cc2c(c(O)c1OC)C(=O)C(OC)CCC2 (centres undefined)	-8	1%	28µM*	7%	0%	22%
Cc1cnc(C(=O)Nc2ccc(S(=O)(=O)N(C(C)C)C(C)C)cc2)cn1	-4	-2%	-6%	/	1%	-1%
CC(C)Sc1nc2c(c(=O)[nH]c(=O)n2C)n1Cc1ccccc1	-30*!	-4%	0%	-53%	3%	49%
CCn1c(=O)c(=O)[nH]c2cc(C(=O)NC3CC3)ccc21	-6	10%	32µM*	-3%	-9%	10%
CCNC(=S)Nc1cc(C(=O)N2CCCC2)ccc1N1CCCC1	-11	-11%	-3%	-2%	3%	5%
Cn1c(=O)c2c(c3ccccc31)OC(=O)CC2c1cccc(Cl)c1 (centres undefined)	-6	0%	11µM*	/	/	-2%
C/C(=N/NC(=O)COc1ccc(C(C)(C)C)cc1)c1ccc(N2CCOCC2)cc1	-1	7%	1%	/	0%	-16%
C[C@@H]1CCCCO[C@@H](CN(C)Cc2ccc(Cl)c(Cl)c2)[C@@H](C)CN([C@H](C)CO)C(=O)c2cc(NC(=O)CCC(F)(F)F)ccc2O1	-3	-22%	-6%	/	1%	2.8µM*
COc1cc2c(cc1OC)-c1cc(NCc3ccccn3)nc(=O)n1CC2	0	-4%	28µM*	-12%	?	165%
Cc1ccc(C2C3=C(CC(C)(C)CC3=O)Nc3onc(C)c32)cc1 (centres undefined)	0	-16%	32µM*	-3%	7%	?

Bioassay records as filed in PubChem.
